Experimental data taken from PubChem BioAssay AID720526 (National Center for Advancing Translational Sciences (NCATS), 2013).
Records with an inconclusive call do not appear. A number with no mark means an inactive call. Activity calls are given as the source filed them. The call rests on the fitted dose curve; in most records, active means well fitted activation curve with a large enough effect; inconclusive means small, poorly fitted or top-dose-only effect; inactive means no such curve, though single readings can be large or run the other way.

Assay: qHTS Assay for NPC1 Promoter Activators: Hit Validation Using Renila Luciferase Read-Out for NPC1; on activity change, positive = activation: % of control where 0% means no effect
Details: Huh7 NPC1 promoter-luciferase reporter, luminescence, 24 h; series mostly up to 76.9 µM; activity change, positive = activation: at the top concentration
Procedure, shortened: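 Luciferase reporter read-out: promoter activation measured by luminescence after 10 min with detection reagent at room temperature. Cells were Huh7 with a stable NPC promoter-luciferase construct, treated 24 h at 37 deg C.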
Potency means the concentration at half of the fitted maximal effect.

Compound | activity change, positive = activation | Potency
COc1ccc(/C=C\c2onc(C)c2S(=O)(=O)N2CCC(C(=O)NCCC(C)C)CC2)cc1 | -44.7% | 
COc1ccc(-c2cc(C(=O)Nc3ccccc3F)on2)cc1 | -15.9% | 
Cc1ccc(C2C3=C(CC(C)(C)CC3=O)N(CCN3CCOCC3)C3=C2C(=O)CC(C)(C)C3)cc1 |  | 16.4 µM (active)
Cn1c(SCc2ccccc2)nnc1-c1cnccn1 | -19.9% | 
COc1ccc(-c2nnc(SCC(=O)/C(C#N)=C(\C)N)o2)cc1 | 2.86% | 
CCOC(=O)CSc1nc2cc(C)ccc2cc1C#N | -34.8% | 
Cc1ccccc1NC(=O)Cc1nc(COC(=O)CC(C)c2ccccc2)cs1 (stereo not drawn) | -2.66% | 
COCC1CCN(C(=O)c2ccc3oc(Cc4ccccc4)nc3c2)C1 (stereo not drawn) | -18.2% | 
COc1ccc2oc(=O)c(C(=O)NC(C)c3ccccc3)cc2c1 (stereo not drawn) | -2.14% | 
CCCOP(=O)(c1ccc(N(C)C)cc1)C(O)c1cccnc1 (stereo not drawn) | 5.33% | 
NCCOc1ccccc1-c1ccccc1 | -17% | 
O=C(NCCSCc1c(F)cccc1Cl)c1ccc(CN2CCOCC2)cc1 | -51.3% | 
COc1ccccc1OCCCC(=O)NCc1ccco1 | 6.95% | 
CCOCC(=O)Nc1c(C(=O)Nc2ccc3c(c2)OCCO3)oc2ccccc12 | -45.9% | 
CCN(C(=O)COC(=O)c1ccc(C=O)cc1)c1c(N)n(Cc2ccccc2)c(=O)[nH]c1=O | 2.21% | 
COc1cccc(C(C(=O)NC2CCCC2)N(CCC(C)C)C(=O)CCC(=O)Nc2cc(C)on2)c1 (stereo not drawn) | 22% | 
O=C(C1COc2ccccc2O1)N1CCN(S(=O)(=O)c2ccccc2)CC1 (stereo not drawn) | -1.33% | 
Brc1ccccc1-c1nnc(CSc2nnc3sc4ccccc4n23)o1 | 3.11% | 
